Here are results for seven compounds from PubChem BioAssay (Tox21).

Where “and” joins values, the source holds several entries; their conditions need not be identical. Equal entries are not always repeated. Results filed as inconclusive are left out. A structure can be active in one record and inactive in another. Calls of active or inactive are those of the source. Unless noted, the call rests on the fitted dose curve; in most records, active means well fitted curve in the direction sought with a large enough effect in the repeat runs; inconclusive means weak or mixed curves; inactive means no such curve, though single readings can be large; an effect the other way counts as inactive or inconclusive.

A short description of test [1]: qHTS assay to identify small molecule agonists of the progesterone receptor (PR) signaling pathway - cell viability counter screen (AID 1346799; calls by dose curve; further: nearly all actives have a fitted effect of over 45% in size). Summed up: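 Multiplexed viability read: CellTiter-Glo luminescence, 30 min RT, following LiveBLAzer FRET measurement on PR-UAS-bla HEK293T cells exposed to compounds 16 hr.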
Test [2] in a line: qHTS assay to identify small molecule antagonists of the TGF-beta/Smad signaling pathway - cell viability counter screen (AID 1346824). Further: nearly all actives have a fitted effect of over 50% in size. The method in brief: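 SBE-bla HEK 293T cells, incubated overnight, then compound plus 0.25 ng/mL TGF-beta1 (stock added) for 5 hr at 37 C. Viability was read in the same wells by CellTiter-Glo luminescence after 30 min at room temperature.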
For orientation: In qHTS, concentration-response curves come from the screen itself.

A short description of test [3]: qHTS assay to identify small molecule agonists of the TGF-beta/Smad signaling pathway - cell viability counter screen (AID 1346829). Further: top concentration of the series differs between compounds; nearly all actives have a fitted effect of over 45% in size. Summed up:
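After overnight seating at 37 C and 5% CO2, reporter cells got compounds for 5 hr and FRET substrate for 2 hr; cell viability then came from CellTiter-Glo luminescence.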

A short description of test [4]: qHTS assay to identify small molecule agonists of the TGF-beta/Smad signaling pathway (AID 1346859; active means well fitted activation curve with a large enough effect in the signal ratio in the repeat runs, not every such curve was filed as active; the % refers to the signal ratio; further: series mostly up to about 77 µM). The method in brief: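 Screening used HEK 293T SBE-bla cells at 4,000/well. Test agents: 5 hr, 37 C. Detection: FRET substrate, 2 hr RT, then excitation 405 nm with emissions at 460 and 530 nm.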
Test [5] addresses Thyrotropin-releasing hormone receptor (Homo sapiens) (UniProt P34981). The test can be described thus: qHTS assay to identify small molecule antagonists of the thyrotropin-releasing hormone receptor (TRHR) signaling pathway (AID 1346877; active means well fitted inhibition curve with a large enough effect in the repeat runs, not every such curve was filed as active; further: series mostly up to about 51 µM). The method in brief: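 Kinetic fluorescence (3 min, 1 s resolution) following stimulation with TRH at 1 nM final; HEK293 cells bearing human TRHR; 5 min compound preincubation at RT; concentration-response over 15 points, triplicates.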

The target is the same in test [6]. The test can be described thus: qHTS assay to identify small molecule agonists of the thyrotropin-releasing hormone receptor (TRHR) signaling pathway (AID 1346891; calls by dose curve; further: series mostly up to about 58 µM). The method in brief: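 Readout was intracellular calcium fluorescence in TRHR-Hek293 cells. Cells were incubated 18 h, dye-loaded 2 h at 37 °C, and treated with compound in agonist mode.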
Test [7] in a line: Human pregnane X receptor (PXR) small molecule agonists, qHTS cell viability counter screen (AID 1346977). Further: nearly all actives have a fitted effect of over 50% in size. Summed up: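 In each well, the PXR reporter HepG2 line was checked for viability: CellTiter-Fluor reagent added 23hr post-dosing, fluorescence read after 1hr incubation at 37C.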
A short description of test [8]: Caspase-3/7 induction in CHO-K1 cells by small molecules, qHTS cell viability counter screen (AID 1346979). Further: nearly all actives have a fitted effect of over 35% in size. Summed up:
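Following a 5hr settling period, CHO-K1 cells at 1,500 per well received DMSO-dissolved compounds. Cell viability was quantified 16hr later by CellTiter-Fluor fluorescence, measured after 1hr with reagent at 37C.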

Test [9] in a line: Caspase-3/7 induction in CHO-K1 cells by small molecules, qHTS assay (AID 1346980). Further: nearly all actives have a fitted effect of over 15% in size. The method in brief: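 Wild-type CHO-K1 cells exposed to compounds for 17hr at 37 C, 5% CO2. Caspase-3/7 activity then measured by Caspase-Glo 3/7 luminescence after 30min at room temperature.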
Test [10] is described as follows: Caspase-3/7 induction in HepG2 cells by small molecules, qHTS cell viability counter screen (AID 1346981). Further: series mostly up to about 92 µM; nearly all actives have a fitted effect of over 30% in size. The method in brief:
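In this quantitative HTS counter screen, compounds delivered in DMSO were left on unmodified HepG2 cells for 16 hr at 37 C. Viability was then determined fluorometrically with CellTiter-Fluor, in parallel with caspase-3/7 induction in the same wells.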

Test [11] concerns the target Nuclear receptor subfamily 1 group I member 2 (Homo sapiens) (UniProt O75469). As to the kind of experiment: Human pregnane X receptor (PXR) small molecule agonists, qHTS assay (AID 1346982). Further: nearly all actives have a fitted effect of over 35% in size. Further: potency means the concentration at half of the fitted maximal effect. The method in brief:
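Reporter HepG2 cells expressing PXR-Luc are cultured in charcoal-stripped FBS (5%), treated with compounds for 24 hr at 37 C, and assayed by ONE-Glo luminescence after 30 min at room temperature.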

Test [12] concerns the target Nuclear receptor subfamily 1 group I member 2 (Rattus norvegicus) (UniProt Q9R1A7). The test can be described thus: Rat pregnane X receptor (rPXR) activation by small molecules, qHTS assay (AID 1346983). Further: nearly all actives have a fitted effect of over 20% in size. Further: potency means the concentration at half of the fitted maximal effect. The settings on record: rPXR luciferase reporter cells, One-Glo luminescence, 24 h; max activation: stronger effect = higher value. The method in brief: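 Cell-based rPXR activation assay: rPXR cells, 2,000 per well, rested 5hr at 37 C, then exposed to compounds in DMSO for 24 hr at 37 C. Luciferase activity read by One-Glo luminescence after 30 min at room temperature.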

The target of test [13] is Nuclear receptor subfamily 1 group I member 2 (Homo sapiens) (UniProt O75469). As to the kind of experiment: Human pregnane X receptor (PXR) activation by small molecules, qHTS assay (AID 1346985). Further: nearly all actives have a fitted effect of over 40% in size. Summed up: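 DPX-2 cells (HepG2 co-transfected with a PXR response element and a CYP3A4-promoter luciferase construct) were seeded at 2,000 per well, rested 5 hr at 37C, then exposed to DMSO-dissolved compounds for 24 hr. Activation was read as luciferase luminescence.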
Sequence of Nuclear receptor subfamily 1 group I member 2 (Homo sapiens) (O75469 whole entry, looked up): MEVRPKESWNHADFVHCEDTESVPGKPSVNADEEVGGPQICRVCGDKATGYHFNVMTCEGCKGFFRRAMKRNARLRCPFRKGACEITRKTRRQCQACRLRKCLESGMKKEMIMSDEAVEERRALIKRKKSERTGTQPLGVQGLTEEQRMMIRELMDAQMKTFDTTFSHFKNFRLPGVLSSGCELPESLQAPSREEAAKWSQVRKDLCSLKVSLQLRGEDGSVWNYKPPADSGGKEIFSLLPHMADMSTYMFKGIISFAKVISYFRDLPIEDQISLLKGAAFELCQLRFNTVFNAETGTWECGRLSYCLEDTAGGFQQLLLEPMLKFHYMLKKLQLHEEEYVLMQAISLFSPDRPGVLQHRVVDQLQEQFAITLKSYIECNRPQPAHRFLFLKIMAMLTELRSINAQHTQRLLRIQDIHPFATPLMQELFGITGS

Test [14] addresses Cytochrome P450 2D6 (Homo sapiens) (UniProt P10635). The test can be described thus: Cytochrome P450 Family 2 Subfamily D Member 6 (CYP2D6) small molecule antagonists: luciferase reporter qHTS assay (AID 1671196). Further: series mostly up to about 120 µM; nearly all actives have a fitted effect of over 50% in size. The method in brief:
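Test chemicals meet CYP2D6 plus proluciferin substrate (10 min, RT); NADPH regenerating solution then drives turnover for 1 h. Detection reagent halts the reaction; luminescence measured after 20 min.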
For orientation: A reporter such as luciferase makes a cellular process visible.

Test [15] deals with Cytochrome P450 2C19 (Homo sapiens) (UniProt P33261). The test can be described thus: Cytochrome P450 Family 2 Subfamily C Member 19 (CYP2C19) small molecule antagonists: luciferase reporter qHTS assay (AID 1671197). Further: nearly all actives have a fitted effect of over 65% in size. Further: potency means the concentration at half of the fitted maximal effect. The method in brief:
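Inhibition of CYP2C19 was scored from loss of luminescence in a P450-Glo proluciferin substrate assay, NADPH-started and run 1 h at 37C, with ketoconazole as positive control.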

For test [16], the target named is Cytochrome P450 2C9 (Homo sapiens) (UniProt P11712). As to the kind of experiment: Cytochrome P450 Family 2 Subfamily C Member 9 (CYP2C9) small molecule antagonists: luciferase reporter qHTS assay (AID 1671198). Further: nearly all actives have a fitted effect of over 50% in size. Further: potency means the concentration at half of the fitted maximal effect. The method in brief:
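P450-Glo proluciferin substrate with CYP2C9 enzyme; 10 min RT preincubation, then NADPH regeneration 1 h at 37C; luciferin detection reagent 20 min RT, luminescence in relative luminescence units.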

Test [17] concerns the target Cytochrome P450 1A2 (Homo sapiens) (UniProt P05177). As to the kind of experiment: Cytochrome P450 Family 1 Subfamily A Member 2 (CYP1A2) small molecule antagonists: luciferase reporter qHTS assay (AID 1671199). Further: nearly all actives have a fitted effect of over 50% in size. Further: potency means the concentration at half of the fitted maximal effect. The method in brief:
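Steps: enzyme-substrate mix dispensed; test compounds and furafylline control pinned in; 10 min room temperature; NADPH regeneration solution added, 1 h; reaction stopped with luciferin detection reagent; luminescence read after 20 min.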

Test [18] concerns the target Voltage-gated inwardly rectifying potassium channel KCNH2 (Homo sapiens) (UniProt Q12809). As to the kind of experiment: Human Ether-a-go-go-Related Gene (hERG) channel small molecule antagonists: fluorescence cell-based qHTS assay (AID 1671200). The method in brief:
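In this thallium-flux screen, overnight-cultured U2OS cells bearing the channel are dye-loaded in darkness for an hour, rested 10 min at room temperature, and then monitored kinetically at 480/540 nm for two minutes post-stimulus.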
(Block of hERG is tested as a sign of cardiac risk.)

The target of test [19] is Cytochrome P450 3A4 (Homo sapiens) (UniProt P08684). The test can be described thus: Cytochrome P450 Family 3 Subfamily A Member 4 (CYP3A4) small molecule antagonists: luciferase reporter qHTS assay (AID 1671201). The method in brief: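 CYP3A4 activity was followed with a P450-Glo proluciferin substrate. Test compounds in DMSO were preincubated 10 min; NADPH regeneration then ran 1 h, and light output was read 20 min after detection reagent.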
Sequence of Cytochrome P450 3A4 (Homo sapiens) (P08684 whole entry, looked up): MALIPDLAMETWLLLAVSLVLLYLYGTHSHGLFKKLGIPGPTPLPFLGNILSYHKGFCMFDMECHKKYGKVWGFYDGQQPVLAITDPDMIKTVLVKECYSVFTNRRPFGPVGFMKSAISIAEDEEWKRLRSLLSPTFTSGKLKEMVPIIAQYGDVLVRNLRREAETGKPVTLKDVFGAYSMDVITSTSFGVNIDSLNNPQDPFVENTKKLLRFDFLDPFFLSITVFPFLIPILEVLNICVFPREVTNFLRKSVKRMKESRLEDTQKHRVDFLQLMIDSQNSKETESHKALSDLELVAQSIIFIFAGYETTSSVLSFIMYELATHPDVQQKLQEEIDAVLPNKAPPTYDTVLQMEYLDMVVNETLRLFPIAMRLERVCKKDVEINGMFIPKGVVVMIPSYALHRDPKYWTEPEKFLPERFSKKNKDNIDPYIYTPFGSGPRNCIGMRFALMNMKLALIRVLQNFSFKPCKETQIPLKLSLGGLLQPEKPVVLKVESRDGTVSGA

Test [20] can be described thus: Caspase-3/7 induction in HepG2 cells by small molecules, qHTS assay (AID 1346978). Further: nearly all actives have a fitted effect of over 15% in size. Summed up: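 Wild-type HepG2 cells, 2,000/well, settled 5 hr at 37 C and 5% CO2, then compound-treated for 17 hr; caspase-3/7 activity read by luminescent Caspase-Glo 3/7 after 30 min at room temperature.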
On the % scale 0 is the no-effect control and ±100 the full control effect.

Sequence of Cytochrome P450 1A2 (Homo sapiens) (P05177 whole entry, looked up): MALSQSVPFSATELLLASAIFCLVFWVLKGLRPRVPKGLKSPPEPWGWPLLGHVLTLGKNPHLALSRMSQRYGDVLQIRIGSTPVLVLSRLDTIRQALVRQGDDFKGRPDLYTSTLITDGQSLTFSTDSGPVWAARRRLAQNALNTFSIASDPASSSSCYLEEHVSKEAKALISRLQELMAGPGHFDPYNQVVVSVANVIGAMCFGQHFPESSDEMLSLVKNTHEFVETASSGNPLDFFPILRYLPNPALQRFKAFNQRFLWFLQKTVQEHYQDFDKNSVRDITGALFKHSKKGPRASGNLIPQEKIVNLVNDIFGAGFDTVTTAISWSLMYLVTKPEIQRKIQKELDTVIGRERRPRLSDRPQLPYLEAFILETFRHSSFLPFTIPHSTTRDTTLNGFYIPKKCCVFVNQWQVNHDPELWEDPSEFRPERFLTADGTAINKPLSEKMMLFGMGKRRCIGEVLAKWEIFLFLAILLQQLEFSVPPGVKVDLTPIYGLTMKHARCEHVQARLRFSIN
Sequence of Cytochrome P450 2C9 (Homo sapiens) (P11712 whole entry, looked up): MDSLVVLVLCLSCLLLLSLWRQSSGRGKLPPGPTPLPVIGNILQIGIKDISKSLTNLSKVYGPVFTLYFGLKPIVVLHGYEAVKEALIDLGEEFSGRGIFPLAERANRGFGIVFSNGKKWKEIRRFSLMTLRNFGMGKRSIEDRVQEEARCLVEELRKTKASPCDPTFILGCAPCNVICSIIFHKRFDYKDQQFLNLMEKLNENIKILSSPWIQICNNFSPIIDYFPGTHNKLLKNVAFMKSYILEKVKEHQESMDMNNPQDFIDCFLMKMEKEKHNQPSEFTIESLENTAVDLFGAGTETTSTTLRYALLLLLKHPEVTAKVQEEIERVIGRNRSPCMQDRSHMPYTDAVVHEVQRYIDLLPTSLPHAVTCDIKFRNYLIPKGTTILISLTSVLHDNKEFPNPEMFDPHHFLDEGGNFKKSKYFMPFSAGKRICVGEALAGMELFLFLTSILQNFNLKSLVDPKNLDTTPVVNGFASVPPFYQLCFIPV
Sequence of Cytochrome P450 2D6 (Homo sapiens) (P10635 whole entry, looked up): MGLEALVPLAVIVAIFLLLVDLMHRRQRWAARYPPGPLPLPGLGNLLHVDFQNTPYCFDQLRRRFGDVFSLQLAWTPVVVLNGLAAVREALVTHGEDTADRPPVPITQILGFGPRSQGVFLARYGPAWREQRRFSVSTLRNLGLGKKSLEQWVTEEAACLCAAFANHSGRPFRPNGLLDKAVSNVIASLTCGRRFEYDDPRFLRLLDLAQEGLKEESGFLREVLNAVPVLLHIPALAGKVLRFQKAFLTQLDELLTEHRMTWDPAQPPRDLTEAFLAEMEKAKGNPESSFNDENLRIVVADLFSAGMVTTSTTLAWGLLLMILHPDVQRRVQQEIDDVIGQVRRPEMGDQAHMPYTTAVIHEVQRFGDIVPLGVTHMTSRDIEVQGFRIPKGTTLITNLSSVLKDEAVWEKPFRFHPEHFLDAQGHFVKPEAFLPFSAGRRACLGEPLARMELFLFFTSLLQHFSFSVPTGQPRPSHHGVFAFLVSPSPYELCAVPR
Sequence of Voltage-gated inwardly rectifying potassium channel KCNH2 (Homo sapiens) (Q12809 whole entry, looked up): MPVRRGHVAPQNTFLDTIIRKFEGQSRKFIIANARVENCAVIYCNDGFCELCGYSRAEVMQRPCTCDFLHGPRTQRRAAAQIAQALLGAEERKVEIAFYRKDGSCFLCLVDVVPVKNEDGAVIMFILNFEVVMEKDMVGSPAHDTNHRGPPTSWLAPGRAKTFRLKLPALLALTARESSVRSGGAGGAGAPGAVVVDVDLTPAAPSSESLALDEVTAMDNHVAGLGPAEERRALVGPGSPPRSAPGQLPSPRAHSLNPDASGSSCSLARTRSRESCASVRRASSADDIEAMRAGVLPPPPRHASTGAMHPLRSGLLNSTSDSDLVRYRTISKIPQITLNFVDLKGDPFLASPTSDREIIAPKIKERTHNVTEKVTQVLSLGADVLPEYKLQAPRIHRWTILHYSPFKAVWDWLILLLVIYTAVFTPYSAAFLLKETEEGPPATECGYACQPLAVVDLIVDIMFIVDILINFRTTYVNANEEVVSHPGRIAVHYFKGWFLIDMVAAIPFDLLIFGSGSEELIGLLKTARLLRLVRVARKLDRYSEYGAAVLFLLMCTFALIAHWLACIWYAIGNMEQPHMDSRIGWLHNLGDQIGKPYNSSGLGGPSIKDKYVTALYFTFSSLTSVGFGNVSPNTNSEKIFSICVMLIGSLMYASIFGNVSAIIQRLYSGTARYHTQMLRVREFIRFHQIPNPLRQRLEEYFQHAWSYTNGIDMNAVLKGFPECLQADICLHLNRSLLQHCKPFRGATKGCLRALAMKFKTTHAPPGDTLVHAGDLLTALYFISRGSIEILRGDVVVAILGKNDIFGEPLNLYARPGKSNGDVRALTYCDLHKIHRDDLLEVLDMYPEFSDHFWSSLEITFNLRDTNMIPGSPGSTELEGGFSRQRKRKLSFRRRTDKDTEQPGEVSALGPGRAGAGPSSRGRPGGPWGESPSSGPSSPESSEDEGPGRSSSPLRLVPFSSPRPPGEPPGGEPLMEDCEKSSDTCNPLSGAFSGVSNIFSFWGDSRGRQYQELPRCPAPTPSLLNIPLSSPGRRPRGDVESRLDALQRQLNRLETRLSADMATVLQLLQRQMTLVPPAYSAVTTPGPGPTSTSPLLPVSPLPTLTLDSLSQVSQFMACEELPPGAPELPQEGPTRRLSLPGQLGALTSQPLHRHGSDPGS
Sequence of Thyrotropin-releasing hormone receptor (Homo sapiens) (P34981 whole entry, looked up): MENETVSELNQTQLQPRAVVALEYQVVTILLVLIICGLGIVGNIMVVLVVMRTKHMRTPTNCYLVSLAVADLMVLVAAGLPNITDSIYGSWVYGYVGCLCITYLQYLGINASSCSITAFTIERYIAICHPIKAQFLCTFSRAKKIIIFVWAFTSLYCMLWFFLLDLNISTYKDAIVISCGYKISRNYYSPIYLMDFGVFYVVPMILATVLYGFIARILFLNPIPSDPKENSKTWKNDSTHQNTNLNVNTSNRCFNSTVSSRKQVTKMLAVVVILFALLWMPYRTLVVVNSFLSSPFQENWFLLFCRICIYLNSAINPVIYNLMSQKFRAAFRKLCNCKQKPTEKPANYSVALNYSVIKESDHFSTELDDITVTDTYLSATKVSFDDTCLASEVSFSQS
Sequence of Nuclear receptor subfamily 1 group I member 2 (Rattus norvegicus) (Q9R1A7 whole entry, looked up): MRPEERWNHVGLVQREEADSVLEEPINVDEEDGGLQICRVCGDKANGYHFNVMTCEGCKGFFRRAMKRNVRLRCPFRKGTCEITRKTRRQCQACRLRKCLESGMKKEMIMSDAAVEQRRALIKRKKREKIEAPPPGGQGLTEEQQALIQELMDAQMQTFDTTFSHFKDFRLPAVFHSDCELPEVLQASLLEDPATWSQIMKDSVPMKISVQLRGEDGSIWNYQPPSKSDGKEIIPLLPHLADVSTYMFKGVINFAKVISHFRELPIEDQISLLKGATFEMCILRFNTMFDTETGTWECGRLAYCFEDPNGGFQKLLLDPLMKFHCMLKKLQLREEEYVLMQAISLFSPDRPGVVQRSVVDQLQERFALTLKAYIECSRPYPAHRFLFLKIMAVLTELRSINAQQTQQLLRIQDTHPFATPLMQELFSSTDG
Sequence of Cytochrome P450 2C19 (Homo sapiens) (P33261 whole entry, looked up): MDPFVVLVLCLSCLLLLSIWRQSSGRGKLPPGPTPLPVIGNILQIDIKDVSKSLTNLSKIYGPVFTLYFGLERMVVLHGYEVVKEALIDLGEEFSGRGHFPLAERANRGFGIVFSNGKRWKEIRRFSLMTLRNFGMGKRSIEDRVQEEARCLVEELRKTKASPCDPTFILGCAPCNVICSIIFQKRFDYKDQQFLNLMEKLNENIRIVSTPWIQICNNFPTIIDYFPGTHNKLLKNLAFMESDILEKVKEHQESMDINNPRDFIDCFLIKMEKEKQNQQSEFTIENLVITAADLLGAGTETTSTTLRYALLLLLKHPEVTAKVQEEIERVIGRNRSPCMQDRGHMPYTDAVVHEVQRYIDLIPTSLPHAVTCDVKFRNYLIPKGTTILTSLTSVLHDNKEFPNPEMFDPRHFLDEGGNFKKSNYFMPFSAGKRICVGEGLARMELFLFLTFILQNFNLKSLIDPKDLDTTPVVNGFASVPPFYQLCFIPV

Turning to `CCCCCC(N)=O`, the Potency result in test [1], in [2], in test [3], in test [5], in [7] and in test [8] was “inactive” in each case. In addition, the Potency entry in test [10], in [11], in test [13], in test [14], in test [15] and in test [16] was “inactive” in each case. Besides, the Potency result in test [17] and in test [19] was “inactive” throughout. For the same compound, the compound was called inactive in test [4], in [6], in test [9] and in [18]. In test [12], the max activation was -0.768% (inactive).

Take `Cc1ccc2oc(=O)ccc2c1`: the Potency result in [1], in test [2], in test [3], in [5], in test [7] and in test [8] was “inactive” in each case. Further, the Potency entry in [10], in test [14], in test [16] and in test [19] was “inactive” throughout. Besides, the result in test [4], in [6], in test [9] and in test [18] was inactive. In addition, the Potency was 31.5 µM (active) and inactive in [11]; “inactive and 35.6 µM (active)” in test [15]; 32.6 µM (active) and 31.7 µM (active) in test [17].

In the case of `CC1=CC(=O)NS(=O)(=O)O1`, the Potency result in [1], in test [2], in test [3], in test [5], in [7] and in test [20] was “inactive” each time. Moreover, the Potency result in test [8] and in test [10] was “inactive” each time. Moreover, the compound was classed as inactive in test [4], in [6], in [9] and in test [18]. Moreover, the max activation in test [12] is -3.96% (inactive).

In the case of `C/C=C1/CC2C=CC1C2` (stereo not given), the Potency result in test [1], in test [2], in [3], in [5], in test [7] and in test [8] was “inactive” in each case. Besides, the Potency result in test [10], in [14], in test [15] and in [17] was “inactive” throughout. Moreover, the call in test [4], in [6], in test [9] and in [18] was inactive. The Potency entry in [11] is “inactive and 54.5 µM (active)”; in test [16] it was “inactive and 39.9 µM (active)”.

Turning to `CC(=O)OCC(=O)[C@@]12N=C(C)O[C@@H]1C[C@H]1[C@@H]3CCC4=CC(=O)C=C[C@]4(C)[C@H]3[C@@H](O)C[C@@]12C`, the Potency result in test [1], in test [2], in test [3], in test [5], in test [7] and in [20] was “inactive” throughout. Also, the Potency entry in test [10], in test [13], in test [15], in test [16] and in [19] was “inactive” in each case. Also, the outcome in [4], in test [6], in test [9] and in test [18] was inactive. Besides, the Potency is 17.2 µM (active) in [11]; 15.8 µM (active) in test [12]; “inactive and 17.4 µM (active)” in test [17].

Take `CCCCOC(=O)COc1ccc(Cl)cc1Cl`: the Potency entry in test [1], in [2], in test [3], in test [5], in test [7] and in [8] was “inactive” throughout. Also, the Potency entry in [10], in test [11] and in test [14] was “inactive” throughout. Also, the compound was called inactive in test [4], in test [6] and in test [9]. Also, the Potency in [15] is 36 µM (active) and 39.9 µM (active); in test [16], 36 µM (active) and 35.6 µM (active); in test [17] it was 40.4 µM (active) and 39.9 µM (active).

`CC(c1cc2ccccc2s1)N(O)C(N)=O` (stereo not given): the Potency result in test [1], in test [2], in [3], in test [5], in test [7] and in test [20] was “inactive” in each case. Also, the Potency result in [10] and in [13] was “inactive” throughout. Moreover, the result in test [4], in test [6], in [9] and in test [18] was inactive. For the same compound, the Potency in [11] was 34.4 µM (active) and inactive; in [15], 31.7 µM (active); in test [16] it was 71 µM (active); in [17], 8.94 µM (active) and 11.5 µM (active). The max activation in [12] was 1.87% (inactive).
